Test results reported in the supplement of paper PMC9942566.
Counter-ions that a name gives are not always drawn. ± gives the standard deviation of the averaged measurements.

test system: Serratia marcescens K904 PosmB-luxCDABE reporter (pMQ747); assay: PosmB-lux reporter fold induction (RLU/OD600 relative to no-compound control), highest over Biolog concentrations; higher = stronger Rcs reporter activation; details: Biolog plate: PM16; well positions: F5-8; wild type K904; 4 h
Method: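 Serratia marcescens K904 (wild type) or its isogenic ΔrcsB mutant, carrying the Rcs-dependent PosmB-luxCDABE reporter plasmid pMQ747, was grown in LB at OD600 0.1 in Biolog Phenotype MicroArray plates PM11-20 for 4 h at 30-32°C. Each compound is present at 3-4 proprietary concentrations (not stated); per the Fig. S1 legend the value given is the highest fold over those wells. Three independent trials.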

| Compound | PosmB-lux reporter fold induction |
| --- | --- |
| O=[Se]([O-])[O-].[Na+].[Na+] [sodium selenite] | 1.03 ± 0.38 |

same assay, conditions: Biolog plate: PM17; well positions: A5-8; wild type K904; 4 h

| Compound | PosmB-lux reporter fold induction |
| --- | --- |
| NC(CCl)C(=O)O [b-chloro-L-alanine hydrochloride] | 1.57 ± 0.59 |

same assay, conditions: Biolog plate: PM17; well positions: B5-8; wild type K904; 4 h

| Compound | PosmB-lux reporter fold induction |
| --- | --- |
| CNC1CC(N)C(O)C(OC2OC(CO)C(O)C3OC4(OC(C(N)CO)C(O)C(O)C4O)OC23)C1O (stereo not given) [hygromycin B] | 1.46 ± 0.35 |

same assay, conditions: Biolog plate: PM17; well positions: C1-4; wild type K904; 4 h

| Compound | PosmB-lux reporter fold induction |
| --- | --- |
| Nc1ccncc1 [4-aminopyridine] | 10.2 ± 7.7 |

same assay, conditions: Biolog plate: PM17; well positions: D1-4; wild type K904; 4 h

| Compound | PosmB-lux reporter fold induction |
| --- | --- |
| CC1=C(C(=O)Nc2ccccc2)S(=O)(=O)CCO1 [oxycarboxin] | 2.25 ± 0.26 |

same assay, conditions: Biolog plate: PM17; well positions: D5-8; wild type K904; 4 h

| Compound | PosmB-lux reporter fold induction |
| --- | --- |
| Nc1ncn[nH]1 [3-amino-1,2,4-triazole] | 1.11 ± 0.18 |

same assay, conditions: Biolog plate: PM17; well positions: G1-4; wild type K904; 4 h

| Compound | PosmB-lux reporter fold induction |
| --- | --- |
| O=C(O)CCCc1ccc(N(CCCl)CCCl)cc1 [chlorambucil] | 1.34 ± 0.1 |

same assay, conditions: Biolog plate: PM18; well positions: C9-12; wild type K904; 4 h

| Compound | PosmB-lux reporter fold induction |
| --- | --- |
| Oc1c(Cl)c(Cl)c(Cl)c(Cl)c1Cl [pentachloro-phenol] | 1.04 ± 0.25 |

same assay, conditions: Biolog plate: PM18; well positions: E5-8; wild type K904; 4 h

| Compound | PosmB-lux reporter fold induction |
| --- | --- |
| [O-][I+3]([O-])([O-])O [sodium m-periodate] | 2.47 ± 0.4 |

same assay, conditions: Biolog plate: PM18; well positions: E9-12; wild type K904; 4 h

| Compound | PosmB-lux reporter fold induction |
| --- | --- |
| [Cl][Sb]([Cl])[Cl] [antimony (III) chloride] | 0.722 ± 0.067 |

same assay, conditions: Biolog plate: PM18; well positions: F1-4; wild type K904; 4 h

| Compound | PosmB-lux reporter fold induction |
| --- | --- |
| NNC(N)=O [semicarbazide] | 3.39 ± 0.38 |

same assay, conditions: Biolog plate: PM18; well positions: G5-8; wild type K904; 4 h

| Compound | PosmB-lux reporter fold induction |
| --- | --- |
| Nc1n[nH]c(N)n1 [3,5-diamino-1,2,4-triazole (Guanazole)] | 1.96 ± 0.29 |

same assay, conditions: Biolog plate: PM18; well positions: H5-8; wild type K904; 4 h

| Compound | PosmB-lux reporter fold induction |
| --- | --- |
| Oc1ccccc1-c1ccccc1 [2-phenylphenol] | 2.88 ± 0.52 |

same assay, conditions: Biolog plate: PM18; well positions: H9-12; wild type K904; 4 h

| Compound | PosmB-lux reporter fold induction |
| --- | --- |
| CC1=CC(=O)c2c(O)cccc2C1=O [plumbagin] | 0.936 ± 0.027 |

same assay, conditions: Biolog plate: PM20; well positions: C5-8; wild type K904; 4 h

| Compound | PosmB-lux reporter fold induction |
| --- | --- |
| CN1[C@@H]2CC[C@H]1C[C@@H](OC(=O)C(CO)c1ccccc1)C2 (stereo not given in full) [atropine] | 2.56 ± 0.59 |

same assay, conditions: Biolog plate: PM20; well positions: E5-8; wild type K904; 4 h

| Compound | PosmB-lux reporter fold induction |
| --- | --- |
| CCCCCCCCCCCCNC(=N)N [dodine] | 1.94 ± 0.27 |

same assay, conditions: Biolog plate: PM20; well positions: G1-4; wild type K904; 4 h

| Compound | PosmB-lux reporter fold induction |
| --- | --- |
| O=C1C2CC=CCC2C(=O)N1SC(Cl)(Cl)Cl (stereo not given) [captan] | 2.3 ± 0.41 |

same assay, conditions: Biolog plate: PM20; well positions: G9-12; wild type K904; 4 h

| Compound | PosmB-lux reporter fold induction |
| --- | --- |
| Oc1cccc2cccnc12 [8-hydroxy-quinoline] | 2.7 ± 0.72 |

same assay, conditions: Biolog plate: PM20; well positions: H1-4; wild type K904; 4 h

| Compound | PosmB-lux reporter fold induction |
| --- | --- |
| O=C1C=C2C(=CCOC2O)O1 (stereo not given) [patulin] | 1.71 ± 0.23 |

same assay, conditions: Biolog plate: PM20; well positions: H5-8; wild type K904; 4 h

| Compound | PosmB-lux reporter fold induction |
| --- | --- |
| Cc1ccc(N(SC(F)(Cl)Cl)S(=O)(=O)N(C)C)cc1 [tolylfluanid] | 1.32 ± 0.14 |
